Screening results (PubChem)
cardiac RTF act = cardiac RTF calcium sensitization. P19429+P45379. IANBD-labeled TnC RTF fluorescence at EC20 calcium; 0% EC20 calcium, 100% full calcium. activation, % at 7.2 µM. AID 493008. hit rate 0.24% among 340,000;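 active = activation above the mean over all tested compounds plus 3 SD, cut at about 30% in these data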;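 also: rise in fluorescence read as greater calcium sensitivity of cardiac thin filaments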
IDE inh = inhibits human insulin-degrading enzyme in HEK cells; FAbetaB cleavage, fluorescence polarization; hit rate 0.41% among 320,000; inhibition, % at 5.59 µM; AID 434962;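 active = percent inhibition above the average of all tested compounds plus 3 SD, set per screening campaign, cut at about 16% in these data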;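 also: IDE supplied by intact live HEK cells; FP after avidin binding of uncleaved biotin substrate so inhibition keeps polarization high; 0% = DMSO wells and 100% = 60 µM reference IDE inhibitor Ii1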
CRFBP-R2 agonist = agonists of human CRF-binding protein/CRF-R2 receptor complex; activation, % at 13.2 µM; hit rate 0.46% among 350,000; HEK293 CRF-R2/CRF-BP, calcium dye fluorescence (FLIPR); percent of saturating CRF peptide response; AID 588473;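 active = activation of at least 50%, plus an integration ratio under a set limit after plate pattern correction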;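 also: plate controls were neutral control wells without compound for no effect and CRF at EC100 for full effect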
TPT1 inhibitor = blocks Candida albicans tRNA 2'-phosphotransferase; inhibition, % at 5 µM; AID 1962; recombinant caTPT1, FP RNA substrate dephosphorylation; hit rate 0.81% among 300,000;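 active = inhibition above the mean of all tested compounds plus 3 SD, set per screening campaign, cut at about 24% in these data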;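 also: plate controls were DMSO alone for no effect and ferristatin control at 100 nM for full effect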
IDE cell activ = IDE (human) activation, cell-based | HEK cells, FAbeta-B cleavage, fluorescence polarization; 0% vehicle, 100% cell-free pure enzyme wells | AID 493087 | activation, % at 5.96 µM | P14735 | hit rate 0.073% among 340,000;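 active = activation above the mean of all tested compounds plus 3 SD, set per screening campaign, cut at about 17% in these data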
RTF Ca sens inh = cardiac RTF calcium desensitization; P19429+P45379; IANBD-labeled cardiac RTF, Ca2+ fluorescence; inhibition, % at 7.15 µM; hit rate 0.12% among 340,000; AID 493244;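 active = inhibition above the mean inhibition of all tested compounds plus 3 SD, cut at about 17% in these data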;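 also: assay run at fixed EC70 calcium of 1.6 mM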
TPT1 inh confirm = TPT1 (C. albicans) inhibition, confirmation; hit rate 74% among 2,400; shares compounds with TPT1 inhibitor; inhibition, % at 5 µM; recombinant caTPT1, fluorescence polarization, RNase T1 coupled;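 active = inhibition above the primary screen limit, the mean inhibition of all tested compounds plus 3 SD, cut at about 25% in these data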
RNase T1 inh = counter-screen for TPT1 inhibitors: inhibitors of Aspergillus oryzae RNase T1; shares compounds with TPT1 inhibitor; RNase T1 cleavage, fluorescence polarization, 1536-well; inhibition, % at 5 µM; hit rate 83% among 2,400;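 active = inhibition above the solvent-only control well mean plus 3 SD, limit set per screening run, cut at about 23% in these data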;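 also: plate controls were DMSO wells with enzyme for no effect and wells without RNase T1 for full effect; inhibitors block cleavage so intact labeled substrate keeps polarization high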
Target sequence (P00651 whole entry, looked up): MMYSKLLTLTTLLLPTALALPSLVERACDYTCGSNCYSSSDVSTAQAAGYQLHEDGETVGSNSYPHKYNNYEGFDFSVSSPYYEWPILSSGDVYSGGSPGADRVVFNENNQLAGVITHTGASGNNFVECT
The depositor's hits bear a star; . = not tested or not shown. A selection: hits, their analogues and other compounds. The true share with any hit is near 1.5%.

SMILES	cardiac RTF act	IDE inh	CRFBP-R2 agonist	TPT1 inhibitor	IDE cell activ	RTF Ca sens inh	TPT1 inh confirm	RNase T1 inh
CCOC(=O)C1CCN(Cc2cc(=O)oc3c(C)c(C)ccc23)CC1	-1.9	2.0	0.5	-1.0	-0.1	-6.4	.	.
Cc1nnc(N/N=C/c2ccco2)n1N	1.3	5.4	-0.5	69.7*	4.2	-7.8	11.1	16.8
COc1ccccc1N1CCN(C(=O)C(=O)c2cn(CC(=O)N3CCOCC3)c3ccccc23)CC1	3.8	-0.1	1.1	-1.8	5.3	4.5	.	.
CC(OC(=O)c1cccnc1Cl)C(=O)Nc1ccc2c(c1)OCO2 (stereo not given)	2.5	-1.8	-0.5	.	1.8	-9.6	.	.
CS(=O)(=O)N1CC2CCCN2c2cc(C(F)(F)F)ccc21 (stereo not given)	5.4	1.8	0.4	27.7*	1.9	2.2	9.7	14.2
Cc1ccc(C(=O)N/C(=C/c2ccc(-c3ccc([N+](=O)[O-])cc3)o2)C(=O)NCCCN(C)C)cc1	19.9	-0.8	51.7*	26.2*	0.6	-9.1	24.4*	32.8*
CCOc1ccccc1NC(=O)c1csc(C)c1C	0.5	-4.0	-2.3	-2.1	0.3	-1.6	.	.
COCCN(C(=O)COC(=O)C(C)(C)Oc1ccc(Cl)cc1)c1c(N)n(Cc2ccccc2)c(=O)[nH]c1=O	-2.8	.	-1.3	.	-3.8	-14.7	.	.
Cc1ccc(C(=O)/C=C/c2ccc(-c3ccc(C)cc3)o2)cc1	7.2	-3.3	22.8	38.8*	-7.3	-6.2	72.0*	79.2*
O=C(O)C(=O)/C(=C\c1ccc(Cl)cc1)c1ccc2ccccc2n1	-3.7	6.2	16.2	40.5*	2.2	16.9	35.3*	48.7*
COc1ccc(NC(=O)CN(C)C(=O)C(Sc2ccccc2)c2ccccc2)cc1 (stereo not given)	-2.7	6.9	0.2	.	4.3	-6.7	.	.
Cc1cccc2sc(NC(=O)C3CCCN(S(=O)(=O)c4cccc5nonc45)C3)nc12 (stereo not given)	5.7	-0.2	2.7	43.4*	1.6	-5.6	39.0*	48.8*
CC1(C)CNc2cc(N)ccc2S1	1.5	0.9	1.9	61.2*	1.3	-1.6	31.9*	42.7*
NNC(=O)c1csc(-c2cccc(C(F)(F)F)c2)n1	-4.4	-2.9	-1.8	1.1	5.3	-3.0	.	.
CNC(=O)c1ccc(-c2sc3nc(N4CCOCC4)c4c(c3c2N)CC(C)(C)OC4)o1	-0.5	3.2	1.4	-0.3	3.8	-9.1	.	.
COc1cc([N+](=O)[O-])cc(/C=N/NC(=O)c2cc(-c3ccccc3)nc3ccccc23)c1O	10.6	0.7	-0.6	41.1*	12.9	-13.1	29.1*	44.5*
O=C(/C=C/c1ccc2ccccc2n1)c1cc(Br)ccc1O	6.7	1.3	1.7	42.8*	-1.7	-27.0	15.9	22.8*
Cc1ccc2c(c1)C1(C(=O)N2C)N2CC3(C)CN1CC(C)(C2)C3=O (stereo not given)	1.8	3.2	0.7	64.1*	2.1	-11.4	-1.5	0.0
COC(=O)c1cc(NC(=O)c2cccc(C(F)(F)F)c2)c(=O)oc1C/C=N/OCc1cccc(Cl)c1Cl	14.7	6.4	12.3	35.1*	-3.6	-31.5	38.0*	45.3*
COC(=O)c1ccccc1NC(=O)Cn1c(CCC(=O)O)ccc1-c1cccs1	3.2	-1.8	1.0	31.9*	-3.9	-1.4	21.2	32.2*
O=C(Cn1ncc2c3ccccc3n(Cc3cccc(Cl)c3)c2c1=O)NCC1CCCO1 (stereo not given)	22.0	4.8	1.2	29.2*	1.0	-17.5	98.2*	93.6*
O=C(Cc1ccccc1)NCC(=O)N1CCN(c2ccccc2)CC1	0.2	0.9	-2.1	2.2	2.0	-2.1	.	.
CC1(C)N=C(N)N=C(N)N1c1ccc(Oc2ccc(Cl)cc2)c(Cl)c1	-0.5	-0.4	0.6	-2.5	0.2	-3.6	.	.
O=C(CN1C(=O)/C(=C\C=C\c2ccccc2)SC1=S)Nc1ccc(F)cc1	11.0	-2.2	0.5	11.8	0.7	3.9	.	.
O=C(NCCC1CCCCN1S(=O)(=O)c1ccc(Cl)cc1)C(=O)NCc1cccnc1 (stereo not given)	-2.6	-0.7	1.1	-0.9	-0.6	0.1	.	.
SMILES	cardiac RTF act	IDE inh	CRFBP-R2 agonist	TPT1 inhibitor	IDE cell activ	RTF Ca sens inh	TPT1 inh confirm	RNase T1 inh
Cc1ccc(-c2cn3nc(-c4ccccc4)c(-c4ccccc4)nc3n2)cc1	.	4.1	12.7	67.6*	.	.	70.5*	74.9*
CCOCCCNC(=O)C(c1ccc(OC)cc1)N(Cc1ccc2c(c1)OCO2)C(=O)c1ccccc1O (stereo not given)	-2.3	4.2	-2.7	-0.4	5.1	1.6	.	.
COc1cc(/C=C2/C(=O)CNC2=O)ccc1O	-2.1	-0.9	-0.2	29.9*	3.0	5.9	54.6*	77.1*
O/C(=C\c1ccc2ccccc2n1)c1ccc(O)cc1O	10.3	11.4	32.9	98.0*	-19.6	-4.4	109.9*	107.9*
CC(=O)C1=NOC(CNc2ncc(C(F)(F)F)cc2Cl)C1 (stereo not given)	1.4	-4.1	-0.7	143.1*	2.6	-3.8	11.5	10.7
Clc1ccccc1OCc1nnc(-c2ccccc2Br)o1	-3.3	1.5	1.3	7.1	1.8	1.7	.	.
O=C(C[n+]1cccc2ccccc21)c1ccc(NC(=O)c2ccccc2)cc1	8.0	4.0	-3.6	39.5*	-3.9	-16.3	28.0*	41.1*
N#C/C(=C\c1ccc(Sc2ccc(Cl)cc2)o1)c1nc2ccccc2[nH]1	20.1	9.3	3.7	52.3*	-12.0	-18.2	51.1*	65.8*
O=c1[nH]cc(S(=O)(=O)Nc2ccc3c(c2)OCO3)c(=O)[nH]1	-0.5	-1.6	0.8	1.3	-1.7	-4.2	.	.
C=CCOC(=O)C1=C(C)OC(N)=C(C#N)C1c1ccc2c(c1)OCO2 (stereo not given)	0.5	-3.2	-1.9	-2.6	-4.2	-12.3	.	.
CCCC1=[N+](CC(=O)c2ccc(Br)cc2)CCn2cccc21	11.9	-5.1	4.9	118.0*	-6.0	-6.2	8.9	18.4
